RBX1-CUL1 inh – inhibitors of human ROC1-CUL1 ubiquitin ligase activity; P62877+Q13616; in vitro K48 di-Ub FRET, acceptor:donor ratio, 45 min; inhibition, % at 10 µM; 140,000 compounds, 0.6% hits; AID 1347404; in the data active = inhibition above about 25%
Target sequence (P62877 whole entry, looked up): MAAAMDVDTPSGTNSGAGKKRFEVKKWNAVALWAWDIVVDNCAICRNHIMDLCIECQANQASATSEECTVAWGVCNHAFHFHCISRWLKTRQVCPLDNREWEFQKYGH
Target sequence (Q13616 whole entry, looked up): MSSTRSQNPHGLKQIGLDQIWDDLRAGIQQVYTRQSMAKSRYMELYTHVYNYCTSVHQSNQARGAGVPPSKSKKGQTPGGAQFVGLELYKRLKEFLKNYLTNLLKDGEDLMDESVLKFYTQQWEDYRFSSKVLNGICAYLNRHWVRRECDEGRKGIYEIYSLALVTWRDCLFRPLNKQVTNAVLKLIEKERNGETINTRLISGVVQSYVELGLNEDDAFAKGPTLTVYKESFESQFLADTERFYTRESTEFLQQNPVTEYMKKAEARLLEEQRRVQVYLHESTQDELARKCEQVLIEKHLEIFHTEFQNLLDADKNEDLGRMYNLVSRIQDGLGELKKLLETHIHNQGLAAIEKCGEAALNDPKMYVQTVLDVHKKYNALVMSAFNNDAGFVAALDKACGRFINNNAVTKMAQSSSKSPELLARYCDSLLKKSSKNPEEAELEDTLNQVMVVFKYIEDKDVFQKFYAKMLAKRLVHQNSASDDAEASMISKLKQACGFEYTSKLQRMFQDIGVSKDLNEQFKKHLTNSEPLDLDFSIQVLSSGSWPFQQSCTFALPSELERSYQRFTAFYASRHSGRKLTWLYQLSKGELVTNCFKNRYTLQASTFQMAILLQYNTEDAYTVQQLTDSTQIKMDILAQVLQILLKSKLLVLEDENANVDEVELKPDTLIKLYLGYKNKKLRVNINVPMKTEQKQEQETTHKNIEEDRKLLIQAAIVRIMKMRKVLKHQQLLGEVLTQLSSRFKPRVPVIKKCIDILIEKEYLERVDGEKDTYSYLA
An asterisk follows results filed as active. This is one part of a sample in which hits are shown more often than they occur.

`Cc1cccc(OCC(=O)NC(C)C(=O)N/N=C/c2ccc(OCc3c(C)cc(C)cc3C)cc2)c1` (centres undefined) gave RBX1-CUL1 inh 12.
`COc1ccc(NS(=O)(=O)c2ccc(NC(=O)c3cccc(I)c3)cc2)nn1` gave RBX1-CUL1 inh 0.
`Cc1cc(/C=C2\SC(=Nc3ccccc3)NC2=O)c(C)n1-c1cc(C(=O)O)cc(C(=O)O)c1` gave RBX1-CUL1 inh 69*.
Cc1cc(C)cc(/C=C/c2ccc3ccccc3c2)c1 was read as RBX1-CUL1 inh -2.
For Cc1ccc(N2NC(=O)/C(=C/c3ccc(-c4ccc(S(=O)(=O)Nc5nccs5)cc4)o3)C2=O)cc1Cl the results were RBX1-CUL1 inh 99*.
For Cc1ccc(C2C(C(=O)c3ccc4c(c3)OCCO4)C(=O)C(=O)N2CCCN(C)C)o1 (centres undefined) the results were RBX1-CUL1 inh 3.
COc1ccc(C(=O)C2C(=O)C(=O)N(CCCN(C)C)C2c2ccc(C)cc2)cc1OC (centres undefined) was read as RBX1-CUL1 inh -8.
For CN1C2CCCC1CC(NC(=O)c1ccc3c(c1)OCO3)C2 (centres undefined) the results were RBX1-CUL1 inh -4.
Cc1cccc(NS(=O)(=O)c2ccc3c(c2)[C@H]2C=CC[C@H]2[C@@H](c2ccc(C(C)(C)C)cc2)N3)c1 was read as RBX1-CUL1 inh -2.
COc1ccc(C(=O)Oc2ccc(/C=c3/sc4n(c3=O)C(c3ccccc3Cl)C3=C(N=4)c4ccccc4CC3)cc2)cc1 (centres undefined) was read as RBX1-CUL1 inh -9.
Screening CCc1noc(C)c1C(=O)Nc1cc(C)cc(C)c1 returned RBX1-CUL1 inh 9.
O=C(Nc1ccc(I)cc1)C1C2CCC=CCC/C=C/CCC21 (centres undefined) was read as RBX1-CUL1 inh 1.
`Oc1c(Br)cc(C(=C(Cl)Cl)c2cc(Br)c(O)c(Br)c2)cc1Br` gave RBX1-CUL1 inh 66*.
Screening O=C(C1CC12CCC2)N1CCc2onc(-c3ccc4c(c3)OCO4)c2C1 (centres undefined) returned RBX1-CUL1 inh 6.
`Nc1c(C(=O)Nc2ccccc2F)sc2nc3c(cc12)CCCCC3` gave RBX1-CUL1 inh 2.
`Cc1ccc(COc2ccc(Cl)cc2/C=C2\C(=O)NN(c3ccccc3)C2=O)cc1` gave RBX1-CUL1 inh 9.
c1ccc(Cc2c[n+]3cc(-c4ccccc4)[nH]c3s2)cc1 was read as RBX1-CUL1 inh -3.
Screening CCOc1ccc(-c2n[nH]c3c2CN(C(=O)CCn2cnnn2)CC3)cc1 returned RBX1-CUL1 inh 3.
`CSC1=NC(=O)C(C(c2ccc(Cl)cc2)C2C(=O)N=C(SC)NC2=O)C(=O)N1` (centres undefined) gave RBX1-CUL1 inh -4.
`CC(C)CCCC(C)C1CCC2C3CC([N+](=O)[O-])=C4C[C@@H](Cl)CCC4(C)C3CCC12C` (some centres undefined) gave RBX1-CUL1 inh -3.
`CCn1c(-c2cccnc2)nc2cc(NC(=O)COC)cc(C(=O)N(C)C(C)c3cccs3)c21` (centres undefined) gave RBX1-CUL1 inh 3.
For CNS(=O)(=O)c1ccc2c(O)cc(S(=O)(=O)NC)cc2c1 the results were RBX1-CUL1 inh 1.
Screening CC1=NOC(=O)/C1=C/c1cccn1C returned RBX1-CUL1 inh 2.
`CC1=C(C#N)c2nc(N)c(C#N)c(C)c2/C1=C\c1ccc(OCc2cccc(C(=O)O)c2)cc1` gave RBX1-CUL1 inh 98*.
Cc1ccc(NC(=O)CSc2nnc(Cc3ccccc3)o2)cc1C was read as RBX1-CUL1 inh 11.
`C=CCn1c(CNc2ccccc2)nnc1SC(C)C(=O)N/N=C/c1ccc(N(CC)CC)cc1` (centres undefined) gave RBX1-CUL1 inh -2.
C[n+]1c2ccccc2n2nc3c(cc21)c1cccc2cccc3c21 was read as RBX1-CUL1 inh 13.
For COc1ccccc1C1C2=C(CC(C)(C)CC2=O)OC2(O)CC(C)(C)CC(=O)C12 (centres undefined) the results were RBX1-CUL1 inh 2.
COc1c(Cl)cc2c(c1Cl)NC(=O)C(Cl)(Cl)C2=O was read as RBX1-CUL1 inh 46*.
CC1CC1C(=O)N1CCN(S(=O)(=O)c2ccc(Cl)s2)CC1 (centres undefined) was read as RBX1-CUL1 inh -5.
For O=C(Nc1cccc(Cl)c1)Nc1ccccc1C(=O)O the results were RBX1-CUL1 inh 2.
`Cc1ccc(/C=N/NC(=O)COc2c(Br)cc(Br)cc2Br)o1` gave RBX1-CUL1 inh 10.
For O=C1NN(c2cccc(Cl)c2)C(=O)/C1=C/c1ccc(Br)cc1 the results were RBX1-CUL1 inh 60*.
Screening O=C(Cn1nc(-c2ccc(Cl)cc2)c2ccccc2c1=O)Nc1ccc(Br)c2cccnc12 returned RBX1-CUL1 inh -1.
For CCOC(=O)c1c(-n2c(C)cc(/C=C3\C(=O)NC(=S)N(c4ccccc4)C3=O)c2C)sc2c1CCCC2 the results were RBX1-CUL1 inh 49*.
Screening c1ccc(-c2cc3ccccn3c3cccc2-3)cc1 returned RBX1-CUL1 inh 93*.
Screening COC(=O)c1cccc(-c2ccc(/C=C3\C(=O)N(c4cccc(C(=O)O)c4)N=C3C(F)(F)F)o2)c1 returned RBX1-CUL1 inh 95*.
For C=CCNC(=S)NNC(=O)c1ccccc1OC the results were RBX1-CUL1 inh 0.
O=C(O)c1ccc(-c2ccc(/C=C3\SC(=O)N(Cc4ccccc4)C3=O)o2)cc1Cl was read as RBX1-CUL1 inh 93*.
For S=C1SCCN1CN1CCN(Cc2ccc3c(c2)OCO3)CC1 the results were RBX1-CUL1 inh 4.
`CCOC(=O)c1c(N=CC2C(=O)NC(=S)N(c3ccc(F)cc3)C2=O)sc2c1CCCC2` (centres undefined) gave RBX1-CUL1 inh 9.
Screening Cc1ccc(NC(=O)CSc2nc(-c3ccccc3)c(-c3ccccc3)[nH]2)cc1 returned RBX1-CUL1 inh 9.
`CCN=C1CC=C(Br)C=C(C(=O)/C=C/c2ccc(Cl)cc2)C1=O` gave RBX1-CUL1 inh 17.
For Cc1c(NC(=O)CCCc2ccccc2)cccc1NC(=O)CCCc1ccccc1 the results were RBX1-CUL1 inh 9.
CCOC(=O)N1CCc2[nH]nc(-c3ccc(Cl)cc3)c2C1 was read as RBX1-CUL1 inh 5.
For Cc1cccc(OCCCOc2c(Cl)cc(Cl)cc2/C=C2\C(=O)NN(c3ccccc3)C2=O)c1 the results were RBX1-CUL1 inh 7.
CCC(=O)C1C(=O)CCCC1=Nc1ccccc1 (centres undefined) was read as RBX1-CUL1 inh 4.
For O=C(NCCN1Cc2ccccc2OC(c2ccccc2F)C1)C(c1cccnc1)N1CCOCC1 (centres undefined) the results were RBX1-CUL1 inh -2.
`CC(=O)c1sc2sc3ccccc3c2c1C` gave RBX1-CUL1 inh 6.
Screening Cc1ccc(C)c(NC(=O)C(F)(F)F)c1 returned RBX1-CUL1 inh -7.
For O=C(NC(Nc1cccc(C(F)(F)F)c1)C(Cl)(Cl)Cl)c1ccccc1 (centres undefined) the results were RBX1-CUL1 inh -11.
CC(C)Cn1c(CN2CCN(c3ncccn3)CC2)cnc1S(=O)(=O)CC1CCCO1 (centres undefined) was read as RBX1-CUL1 inh 7.
For N=C1/C(=C/c2ccc(-c3ccccc3)o2)C(=O)N=C2SC(c3ccccc3Cl)=NN12 the results were RBX1-CUL1 inh 4.
Screening Cc1ccc(NC(=S)Nc2ccc3nsnc3c2)cc1 returned RBX1-CUL1 inh 66*.
Screening Nc1nc2cc3nsnc3cc2s1 returned RBX1-CUL1 inh 0.
`CN=C(NC)C1(Cl)CC2CCC1C2` (centres undefined) gave RBX1-CUL1 inh -1.
`CC(NC(=O)c1cc([N+](=O)[O-])cc2c1-c1c(cc([N+](=O)[O-])cc1[N+](=O)[O-])C2=C(C#N)C#N)c1ccccc1` (centres undefined) gave RBX1-CUL1 inh 39*.
CC1=NC(C)=C(C#N)C(c2ccc([N+](=O)[O-])o2)C1C#N (centres undefined) was read as RBX1-CUL1 inh -6.
